In the library only some 9% were active in any assay of this set; here they are far more common.
ALDH1A1 block – inhibitors of human aldehyde dehydrogenase 1A1. P00352. Purified ALDH1A1, NADH fluorescence, propionaldehyde substrate. Potency, µM (titrated, usually from 75.3 µM), for inactives: at the highest dose activity, negative = inhibition, usual class: inhibitors. actives 7.3% (n = 220,000). AID 1030;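 also: potency is read from the fitted curve at half-maximal effect; plate controls were no enzyme wells and a reference inhibitor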
Target sequence (P00352 whole entry, looked up): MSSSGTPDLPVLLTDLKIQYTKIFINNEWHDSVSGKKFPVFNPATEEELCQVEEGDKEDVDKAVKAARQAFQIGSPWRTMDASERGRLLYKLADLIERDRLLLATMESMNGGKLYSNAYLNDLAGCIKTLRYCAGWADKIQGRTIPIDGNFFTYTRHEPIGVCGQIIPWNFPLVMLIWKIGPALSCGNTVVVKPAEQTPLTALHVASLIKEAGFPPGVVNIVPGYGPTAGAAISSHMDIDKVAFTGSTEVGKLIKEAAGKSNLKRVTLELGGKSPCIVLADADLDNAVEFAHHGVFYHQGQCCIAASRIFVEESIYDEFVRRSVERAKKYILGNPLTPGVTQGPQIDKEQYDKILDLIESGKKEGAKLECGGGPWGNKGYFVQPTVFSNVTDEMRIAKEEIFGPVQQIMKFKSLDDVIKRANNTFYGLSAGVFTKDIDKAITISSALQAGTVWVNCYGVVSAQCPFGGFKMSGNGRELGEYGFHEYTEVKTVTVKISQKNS
IMPase cell inh – IMPase inhibition in cells; P97697; CHO-M1 cells, IP1 accumulation, HTRF TR-FRET ratio; inhibition (IP1 accumulation), % at 46.1 µM; 120,000 tested, under 10 active; AID 901; active = well fitted curve in the direction sought with a large enough effect in the signal ratio, not every such curve was filed as active; inconclusive = small, poorly fitted or top-dose-only effect, or a change in a side signal; inactive = no such curve, though single readings can be large or run the other way; the % refers to the signal ratio;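 also: cells stimulated with carbachol in lithium chloride buffer; plate controls were DMSO basal wells for no effect and reference inhibitor wells for full effect; higher means more IMPase inhibition seen as more IP1 and lower FRET ratio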
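CHO-M1, 2000 cells/well, cultured 16–30 h; cpd up to 46 uM; carbachol (50 uM solution, stimulation buffer w/ 50 mM LiCl, pH 7.4), 30 min 37C; IP-One TR-FRET, 10 min RT; Ex 320/Em 665, 620; Hill-fit AC50.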
HPGD inh – inhibitors of human 15-hydroxyprostaglandin dehydrogenase (HPGD) | AID 894 | Potency, µM, for the others: at the top dose activity change, negative = inhibition, usual class: inhibitors | purified HPGD, NADH fluorescence kinetic, PGE2 substrate | actives 4.3% (n = 150,000); also: potency is read from the fitted curve at half-maximal effect
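NADH formation kinetics: reaction with 30 uM PGE2 and 1 mM NAD+ (final), 20 nM enzyme, Tris-HCl pH 8 with Tween 20, after 15 min compound preincubation at room temperature. Fluorescence change, last versus first of five reads.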
An asterisk follows results filed as active; ? = inconclusive; / = no result shown; [ ] = another dose, or the depositor's remark. Unless noted, calls follow the shape of the dose curve; as a rule, active = well fitted inhibition curve with a large enough effect (not every such curve was filed as active); inconclusive = small, poorly fitted or top-dose-only effect, or another doubt; inactive = no such curve, though single readings can be large or run the other way. Unless noted, % is scaled to controls: 0 for no effect and ±100 for the full control effect.

SMILES	ALDH1A1 block	IMPase cell inh	HPGD inh
COc1ccc(/C=N/OCC(=O)NCc2cccs2)c(OC)c1	?	1	/
O=[N+]([O-])c1ccc(OCc2nnc(-c3ccccc3)o2)cc1	7%	/	/
COC(=O)c1c(CSc2ccc(C)c(C)c2)noc1C(=O)NCc1ccc(OC)cc1	?	-3	7.1µM*
O=C(C1=C[C@@H]2[C@H]3C(=O)N(c4cccc(Cl)c4)C(=O)[C@H]3[C@@H](C(=O)c3ccc(Cl)cc3)N2C=C1)c1ccccc1	?	/	-30%
C=CCN1C(=O)C(Cc2ccc(Br)cc2)S/C1=N\N=C\c1ccco1 (stereo unspecified)	?	9	-3%
Cc1ccc(NC(=O)c2ccc(-n3cccn3)c([N+](=O)[O-])c2)cc1	?	3	-18%
Cc1cc(Br)ccc1-n1[nH]c(C)c(C=Nc2cccc3nsnc23)c1=O	-6%	/	/
S=C(NCc1ccccn1)Nc1ccccc1Cl	-8%	/	-12%
COc1ccc(S(=O)(=O)Nc2cc(C(=O)NCCC(C)C)ccc2N2CCOCC2)cc1	14µM*	3	-1%
COC(=O)c1c(C)oc(C)c1S(=O)(=O)N1CCOCC1	4%	/	/
Cc1ccc2cc(C)c(Sc3nnnn3-c3ccccc3)nc2c1	5.6µM*	/	-12%
O=C(CCNS(=O)(=O)c1ccc(Br)cc1)NC1CCCCC1	-3%	/	/
CCCCCCNc1ncnc2c1sc1nc(N3CCOCC3)c3c(c12)CCCC3	/	-3	/
COc1ccc(S(=O)(=O)N(C)C)cc1NC(=O)CSc1nnc(-c2cccnc2)o1	3%	/	/
O=C(Nc1ccccc1Cl)c1ccc(-n2cccn2)c([N+](=O)[O-])c1	8.9µM*	/	/
Cc1oc(-c2ccccc2)cc1C(=O)Nc1ccc2ccccc2c1	32µM*	8	?
O=c1cc(-c2ccccc2Cl)oc2ccc([N+](=O)[O-])c(O)c12	14%	/	11µM*
O=C(/C=N/O)NCc1cccnc1	3%	3	/
Clc1ccccc1OCc1nc(-c2ccncc2)no1	14%	-1	-28%
Cn1cnnc1Sc1ccc(/C=C(\CC(=O)O)c2nc3ccccc3s2)cc1[N+](=O)[O-]	20µM*	/	/
N[C@H](C(=O)O)c1cc(O)cc(O)c1	-9%	-8	-19%
O=C(NC(=S)NCC1CCCO1)c1ccc([N+](=O)[O-])cc1 (stereo unspecified)	?	/	-9%
Cc1cc2oc(=O)cc(-c3ccccc3)c2c(C)c1-c1ccoc1	?	/	-6%
C=CCNc1nc(Nc2ccc([N+](=O)[O-])cc2)nc(N2CCCC2)n1	32µM*	/	/
Cc1ccc(C(=O)CC2(O)C(=O)N(C)c3ccccc32)o1 (stereo unspecified)	25µM*	-20	-27%
SMILES	ALDH1A1 block	IMPase cell inh	HPGD inh
Cc1nn(CC(O)CN2c3ccccc3Sc3ccccc32)c(C)c1Br (stereo unspecified)	7%	9	-9%
O=C(C1CCN(C2CC(=O)N(c3cccc(Cl)c3)C2=O)CC1)N1CCCC1 (stereo unspecified)	3.2µM*	14	-20%
CCC(Sc1ncnc2c1c(-c1ccccc1)cn2-c1ccc(OC)cc1)C(=O)OC (stereo unspecified)	-11%	19	-19%
COc1cccc(/C=N/Nc2ncnc3scc(-c4ccccc4)c23)c1OC	?	1	18µM*
CC1CCN(C(=O)/C=C/c2ccc(C(C)(C)C)cc2)CC1	5%	/	16µM*
Cc1cc(=O)n2[nH]cc(C(=O)O)c2n1	?	/	-22%
CC(C)c1ccc(NC(=O)c2cn(C3CCCCC3)c(=O)c3c2c2ccccc2n3C)cc1	/	-1	/
COc1cc(NC(=S)Nc2ncccc2C)cc(OC)c1OC	18µM*	/	/
COCCNC(=O)NC(=O)CN1CCCc2ccccc21	3%	/	/
O=C(NCc1ccc2c(c1)OCO2)c1cc(-c2ccc(Cl)cc2Cl)on1	?	-3	-18%
COC(=O)c1ccc([C@H]2Nc3ccc(S(=O)(=O)Nc4ccc(F)cc4)cc3[C@H]3C=CC[C@H]32)cc1	/	-6	/
N#Cc1c(NC(=O)CSc2ncn[nH]2)sc2c1CCCCC2	?	-6	-7%
COc1cc(C(=O)N(Cc2cccc(Cl)c2)C2CCS(=O)(=O)C2)cc(OC)c1OC (stereo unspecified)	6%	0	-9%
CC(=O)c1c(C)oc2c(Cl)cc(NS(=O)(=O)c3cc(C)c(C)cc3C)cc12	/	-7	/
CCCn1c(C)nc2c(NCCOC)nc(C)nc21	3%	/	0%
COc1ccc(C(=O)NCCC2=CCCCC2)cc1	-2%	/	-24%
Cc1cccc(N(CC(=O)O)CC(=O)O)c1	6%	/	3%
O=S(=O)(c1ccccc1F)N1CCN(CC(O)c2ccccc2)CC1 (stereo unspecified)	-4%	/	/
O=C(NCC1CCCO1)c1onc(CSc2ccccc2F)c1C(=O)O (stereo unspecified)	-7%	0	-9%
O=C(/C=C/c1ccc[nH]1)c1ccccc1	-3%	/	/
O=C(O)/C=C/C(=O)N(Cc1ccccc1)Cc1ccco1	0%	-12	-2%
